Measured values as given in PubChem BioAssay (EPA / NIEHS).
The source made the active and inactive calls. The calls were made as follows: active = hit-call score of the fitted dose curve at least 0.9, where 1 is the maximum; inactive = score below 0.9.

Target: Hepatocyte nuclear factor 3-beta (Homo sapiens) (UniProt Q9Y261)
Assay: ATG_FoxA2_CIS: Attagene CIS-FACTORIAL HepG2 Assay for human Forkhead box A2 (FOXA2) (AID 2282942)
Details: HepG2 cis-reporter transcription factor activity, 24 h; actives raise or lower the signal
Experimental: ATG_CIS is a cell-based, multiplexed-readout assay that uses HepG2, a human liver cell line, with measurements taken at 24 hours after chemical dosing in a 24-well plate.ATG_FoxA2_CIS is one of 52 assay component(s) measured or calculated from the ATG_CIS assay. It is designed to make measurements of mRNA induction, a form of inducible reporter, as detected with fluorescence intensity signals by Reverse transcription polymerase chain reaction (RT-PCR) and Capillary electrophoresis technology.Data from the assay component ATG_FoxA2_CIS was analyzed into 1 assay endpoint. This assay endpoint, ATG_FoxA2_CIS, was analyzed with bidirectional fitting relative to DMSO as the negative control and baseline of activity. Using a type of inducible reporter, measures of mRNA for gain or loss-of-signal activity can be used to understand the reporter gene at the transcription factor-level as they relate to the gene FOXA2. Furthermore, this assay endpoint can be referred to as a primary readout, because this assay has produced multiple assay endpoints where this one serves a reporter gene function. To generalize the intended target to other relatable targets, this assay endpoint is annotated to the dna binding intended target family, where the subfamily is forkhead box protein.
Human liver HepG2 cells are transiently transfected with multiple reporter transcription units (MRTUs) in 6-well plates using FuGene 6 reagent (Roche; 3 ml FuGene/1 mg DNA). The MRTU constructs are regulated by a cis-regulating element (promoter). […] A major difference between the CIS and TRANS system is that in CIS activities of endogenous TFs are measured, whereas the TRANS assay evaluates changes in activities of exogenous, chimeric NR-Gal4 proteins. […] At the end of 24 hour incubation, total RNA was isolated using TriZol reagent (Invitrogen). The isolated RNA is then reverse-transcribed using oligo(dT) primer and Mo-MLV reverse transcriptase (Invitrogen) with DNAse I (Ambion) treatment for 30 min. The one-tenth of the produced cDNA was amplified by PCR using Taq DNA polymerase (Invitrogen) and two reporter sequence-specific primers. The PCR products were fluorescently labeled by primer extension with 6-arboxyfluorescein (6-FAM) 5'-labeled reporter sequence-specific primer (2 min at 95 C, 20 s at 68 C and 10 min at 72 C) and these products were digested with 5U of HpaI (New England Biolabs) for 2h at 37 C. The fragments were purified using Qiaquick PCR columns (Qiagen), analyzed on an ABI 3130xL genetic analyzer (Applied Biosystems) with peak positions identified by using a set of X-rhodamine (ROX)-labeled MapMarker1000 molecular weight standards (BioVentures). The raw capillary electrophoresis data was processed using Attagraph software (Attagene).

Hepatocyte nuclear factor 3-beta (Homo sapiens), sequence (Q9Y261 whole entry, looked up): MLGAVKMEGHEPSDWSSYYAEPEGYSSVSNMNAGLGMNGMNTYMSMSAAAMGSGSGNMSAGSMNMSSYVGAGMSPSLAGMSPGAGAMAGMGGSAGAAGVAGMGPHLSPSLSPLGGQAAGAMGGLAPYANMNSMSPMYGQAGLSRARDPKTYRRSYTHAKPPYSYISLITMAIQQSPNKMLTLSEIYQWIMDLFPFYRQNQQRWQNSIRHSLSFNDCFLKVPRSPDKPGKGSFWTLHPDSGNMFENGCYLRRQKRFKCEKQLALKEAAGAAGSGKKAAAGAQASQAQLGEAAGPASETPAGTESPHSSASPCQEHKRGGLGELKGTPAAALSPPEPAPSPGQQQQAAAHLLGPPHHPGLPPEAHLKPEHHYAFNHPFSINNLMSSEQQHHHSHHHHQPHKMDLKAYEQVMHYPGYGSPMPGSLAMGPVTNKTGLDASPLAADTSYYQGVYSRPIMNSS

**Q.** For `NC(=O)NC1NC(=O)NC1=O` (stereo not given), which outcome is on record?
**A.** inactive

**Q.** Which outcome does the source give for `CCCCCNCCCCC` here?
**A.** inactive

**Q.** For `C=CC(C)(C)O`, which outcome is on record?
**A.** inactive

**Q.** `CC(C)(N)CO` was tested. Which outcome did it give?
**A.** inactive

**Q.** `CCCCCCCCCCCCCOS(=O)(=O)O` was tested. Which outcome did it give?
**A.** inactive

**Q.** For `CC(C)[C@@H]1CC[C@@H](C)CC1=O`, which outcome is on record?
**A.** inactive

**Q.** How did the outcome turn out when `CC1=CCC2C(C1)C2(C)C` (stereo not given) was run?
**A.** inactive

**Q.** `O=C(O)CCCCCCCCCCC(=O)O` was tested. Which outcome did it give?
**A.** inactive

**Q.** `O=[N+]([O-])c1ccc(C=Cc2ccc([N+](=O)[O-])cc2S(=O)(=O)O)c(S(=O)(=O)O)c1` was tested. Which outcome did it give?
**A.** inactive

**Q.** `CN(C)c1ccc(O)c2c1C[C@H]1C[C@H]3[C@H](N(C)C)C(=O)C(C(N)=O)=C(O)[C@@]3(O)C(=O)C1=C2O` was tested. Which outcome did it give?
**A.** inactive

**Q.** Which outcome does the source give for `CCCCCCCCCCCCCCCC(=O)O` here?
**A.** inactive

**Q.** `COc1nc(C)nc(N)n1` was tested. Which outcome did it give?
**A.** inactive

**Q.** How did the outcome turn out when `CCCCC(CC)COCCC#N` (stereo not given) was run?
**A.** inactive

**Q.** With `Clc1cccc(Cl)n1` as the compound, how does the outcome read?
**A.** inactive

**Q.** How did the outcome turn out when `CCCCCCOC(=O)CCCCC` was run?
**A.** inactive

**Q.** Which outcome does the source give for `O=CCCc1ccccc1` here?
**A.** inactive

**Q.** With `NNc1nc(-c2ccc(N)cc2)cs1` as the compound, how does the outcome read?
**A.** inactive

**Q.** For `Nc1ccc(S(N)(=O)=O)cc1`, which outcome is on record?
**A.** inactive

**Q.** How did the outcome turn out when `CC(C)=CCO` was run?
**A.** inactive

**Q.** `ClCCCl` was tested. Which outcome did it give?
**A.** inactive

**Q.** With `CC(C)=CCC/C(C)=C/COC=O` as the compound, how does the outcome read?
**A.** inactive

**Q.** With `CCCCCCCCCCCCCC(=O)O` as the compound, how does the outcome read?
**A.** inactive

**Q.** With `CCCc1ccccc1O` as the compound, how does the outcome read?
**A.** inactive

**Q.** With `CCCCC/C=C/C=C/C=O` as the compound, how does the outcome read?
**A.** inactive

**Q.** How did the outcome turn out when `CCCCNC(=O)NS(=O)(=O)c1ccc(C)cc1` was run?
**A.** inactive

**Q.** For `C=C(C)C(=O)Nc1ccc(Cl)c(Cl)c1`, which outcome is on record?
**A.** inactive

**Q.** With `COc1ccc(NC(=O)CC(C)=O)cc1` as the compound, how does the outcome read?
**A.** inactive

**Q.** `c1ccc2c(c1)c1cccc3ccc4cccc2c4c31` was tested. Which outcome did it give?
**A.** inactive

**Q.** How did the outcome turn out when `O=[N+]([O-])c1cc(C(F)(F)F)ccc1Cl` was run?
**A.** inactive

**Q.** Which outcome does the source give for `CC(C)(C)NC(N)=O` here?
**A.** inactive

**Q.** With `CCc1ccc(C=O)cc1` as the compound, how does the outcome read?
**A.** inactive

**Q.** How did the outcome turn out when `COc1ccc(Nc2ccccc2)c(C)c1` was run?
**A.** inactive

**Q.** `C=CC(C)(CCC=C(C)C)OC=O` (stereo not given) was tested. Which outcome did it give?
**A.** inactive

**Q.** With `c1ccc2sc(SN(C3CCCCC3)C3CCCCC3)nc2c1` as the compound, how does the outcome read?
**A.** inactive

**Q.** With `Clc1ccc2c(c1)C(N1CCNCC1)=Nc1ccccc1O2` as the compound, how does the outcome read?
**A.** inactive

**Q.** How did the outcome turn out when `Cc1ccccc1C=O` was run?
**A.** inactive

**Q.** With `CC1=CCC(O)(C(C)C)CC1` (stereo not given) as the compound, how does the outcome read?
**A.** inactive

**Q.** How did the outcome turn out when `C=CC(=O)OCCOCCOCC` was run?
**A.** inactive

**Q.** `O=C(Nc1ccccc1)c1cc([N+](=O)[O-])ccc1Cl` was tested. Which outcome did it give?
**A.** inactive

**Q.** `O=C[C@H](O)[C@H](O)[C@H](O)CO` was tested. Which outcome did it give?
**A.** inactive
